This excerpt belongs to a sample that is enriched for hits.
mHTT-CaM PPI inh = mutant huntingtin-calmodulin interaction inhibitors – biochemical, AlphaScreen, primary screen; P42858; AlphaScreen His-mHTT/GST-CaM binding, luminescence; inhibition, % at 15 µM; hit rate 3.6% among 190,000; AID 1671202, 2021;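 further: 0% = both proteins with DMSO and 100% = one protein alone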
Pf apPOL inh = Pf-apPOL inhibitors, biochemical, fluorescence | Plasmodium falciparum apicoplast DNA polymerase (apPOL) | Recombinant Pf-apPOL, molecular beacon fluorescence, 1.5 h | inhibition, % at 10 µM | hit rate 0.25% among 210,000
* hit, by the source's call. No stated cut-off is given here; in the data, active means inhibition above about 50%; inactive means the rest.

For Cc1ccc(C)c(S(=O)(=O)Nc2ccc3oc(=O)sc3c2)c1 the results were mHTT-CaM PPI inh 24.0 and Pf apPOL inh 72.6*.
CCN1CCN(C2(CNC(=O)C(C)C)CCCCC2)CC1 was read as mHTT-CaM PPI inh -5.2 and Pf apPOL inh -4.4.
COc1ccc2c(c1)CN(c1ccc(C)cc1C)CO2 was read as mHTT-CaM PPI inh -9.0 and Pf apPOL inh -0.5.
For O=c1[nH]nnc2ccc(Br)cc12 the results were mHTT-CaM PPI inh -0.6.
Screening CCCN1CCN(c2ncc3c(n2)CCN(Cc2ccc(N(C)C)cc2)C3)CC1 returned mHTT-CaM PPI inh 53.1* and Pf apPOL inh -4.4.
Screening O=C1NC(=O)C(=Cc2cccn2-c2ccc(Cl)cc2)C(=O)N1 returned mHTT-CaM PPI inh 66.0* and Pf apPOL inh 37.0.
For O=C(NCC1CCN(S(=O)(=O)C2CC2)CC1)C(=O)Nc1cccc(N2CCCC2=O)c1 the results were mHTT-CaM PPI inh -19.6 and Pf apPOL inh -5.9.
`Cc1cccc(C)c1N=Cc1[nH]c2ccc(Br)c(Cl)c2c1O` gave mHTT-CaM PPI inh 12.0 and Pf apPOL inh -100.4.
Cc1ccnc(NC(c2cccnc2)c2ccc3ccc(C)nc3c2O)c1 (centres undefined) was read as mHTT-CaM PPI inh 76.0* and Pf apPOL inh -6.1.
For COc1ccc(CC(=O)N2CCCC2c2ccccc2C)cc1OC (centres undefined) the results were mHTT-CaM PPI inh 3.2 and Pf apPOL inh -4.1.
Screening Cc1cc(NS(=O)(=O)c2ccc(NC(=O)C3CC3)cc2)nc(C)n1 returned mHTT-CaM PPI inh -3.0 and Pf apPOL inh -5.1.
For CN1CCN(C(CNC(=O)NCc2ccccc2)c2ccc3c(c2)CCCN3C)CC1 (centres undefined) the results were mHTT-CaM PPI inh 37.2 and Pf apPOL inh -12.3.
`CSc1ccccc1NC(=O)CN1CCN(c2ccc(C(C)C)cc2)C1=O` gave mHTT-CaM PPI inh 0.0 and Pf apPOL inh -7.2.
Screening COc1ccc(-c2nc3cc(C)ccn3c2NC(=O)C2CCCC2)cc1 returned mHTT-CaM PPI inh 31.1 and Pf apPOL inh 6.6.
Screening Cn1nc(COc2ccccc2)c2c1CCN(C(=O)Nc1ccccc1C(F)(F)F)C2 returned mHTT-CaM PPI inh 30.4 and Pf apPOL inh -2.2.
For CCOc1ccccc1NC(=O)c1c(NC(=O)C(F)(F)F)sc2c1CCCCC2 the results were mHTT-CaM PPI inh 7.0 and Pf apPOL inh 4.4.
For O=C1C=CC(=NOC(=O)c2ccccc2Br)C=C1 the results were mHTT-CaM PPI inh 89.0* and Pf apPOL inh 9.9.
`COCCNC(=O)C1CCN(Cc2cc3ccccc3n2Cc2cccc(C)c2)CC1` gave mHTT-CaM PPI inh 60.4* and Pf apPOL inh 5.1.
For O=C(Nc1ccc2c(c1)C1C=CCC1C(C(=O)O)N2)c1ccc(Cl)cc1Cl (centres undefined) the results were mHTT-CaM PPI inh 94.5* and Pf apPOL inh 1.5.
O=S(=O)(NC1CC2CCC1C2)c1ccc(F)cc1 (centres undefined) was read as mHTT-CaM PPI inh 1.4 and Pf apPOL inh -9.5.
Screening COCCNC(=O)CN1CCCCC1c1nc(-c2cnccn2)no1 (centres undefined) returned mHTT-CaM PPI inh 0.5 and Pf apPOL inh -8.7.
For CCNS(=O)(=O)c1cccnc1Nc1ccc(F)cc1 the results were mHTT-CaM PPI inh -2.8 and Pf apPOL inh -9.1.
For Cc1nn(CCCC(=O)Nc2cc(Oc3ccc(F)cc3F)cc([N+](=O)[O-])c2)c(C)c1[N+](=O)[O-] the results were mHTT-CaM PPI inh 80.0* and Pf apPOL inh -4.9.
For COc1cccc(CCC(=O)Nc2n[nH]c(C)c2-c2ccc(F)cc2)c1 the results were mHTT-CaM PPI inh 2.3 and Pf apPOL inh 3.1.
For Cc1ccc(N2C(=O)CCS2(=O)=O)cc1S(=O)(=O)Nc1cccc2cccnc12 the results were mHTT-CaM PPI inh 74.6* and Pf apPOL inh -119.6.
Screening Cc1ccc(-c2csc(=Nc3ccccc3)n2CCCO)cc1 returned mHTT-CaM PPI inh 53.0* and Pf apPOL inh -3.2.
`N=C1S/C(=C\c2ccc(-c3ccc(F)c(Cl)c3)o2)C(=O)N1c1nonc1N` gave mHTT-CaM PPI inh 51.0* and Pf apPOL inh 0.4.
Cc1ccc(NC(=O)C2CCN(c3c(C#N)cnc4ccccc34)CC2)cc1 was read as mHTT-CaM PPI inh 1.9 and Pf apPOL inh -0.2.
Cc1cc(Cl)ccc1OCC(=O)O/N=C(\N)c1cccnc1 was read as mHTT-CaM PPI inh inactive and Pf apPOL inh -8.1.
O=C1CSC(c2cn(-c3ccccc3)nc2-c2ccc(Cl)cc2)N1Cc1ccco1 (centres undefined) was read as mHTT-CaM PPI inh 90.0* and Pf apPOL inh -6.0.
Screening COc1ccc(S(=O)(=O)N2CCCC2C(=O)NCc2csc(C)n2)cc1OC (centres undefined) returned mHTT-CaM PPI inh -5.0 and Pf apPOL inh -3.9.
COc1ccc(-c2nc3ccc(C)cn3c2NC(C)=O)cc1OC was read as mHTT-CaM PPI inh 8.2 and Pf apPOL inh 8.4.
`O=C(O)c1cc([N+](=O)[O-])c(-n2nnc3ccccc32)c([N+](=O)[O-])c1` gave mHTT-CaM PPI inh -2.0 and Pf apPOL inh 0.3.
`OCCc1nc2ccccc2n1CCCc1ccccc1` gave mHTT-CaM PPI inh -7.5 and Pf apPOL inh -15.8.
O=C(CCSc1ccccc1)Nc1nc2c(s1)COCC2 was read as mHTT-CaM PPI inh -3.9 and Pf apPOL inh -9.6.
For COCC(C)NC(=O)c1cc(N2CCCC(C)C2)nc2ccccc12 (centres undefined) the results were mHTT-CaM PPI inh -23.7 and Pf apPOL inh -1.2.
Screening O=C1NN(c2ccc(Cl)cc2)C(=O)/C1=C/c1cccc(Br)c1 returned mHTT-CaM PPI inh 95.0* and Pf apPOL inh -5.4.
CNC(=O)N1CCCC(c2cccc(C(=O)N3CCN(c4ccccc4)CC3)c2)C1 (centres undefined) was read as mHTT-CaM PPI inh -1.0 and Pf apPOL inh -7.4.
Screening COc1ccc(C)cc1NC(=O)N1CCc2nc[nH]c2C1 returned mHTT-CaM PPI inh -6.6 and Pf apPOL inh 0.3.
For O=c1c2cn[nH]c2nc(SCc2cccc([N+](=O)[O-])c2)n1-c1ccc(Cl)cc1 the results were mHTT-CaM PPI inh 33.0 and Pf apPOL inh -4.7.
Screening COc1nccnc1NS(=O)(=O)c1ccc(NC(=O)c2cc3ccccc3oc2=O)cc1 returned mHTT-CaM PPI inh -1.0 and Pf apPOL inh -3.4.
`Cc1ccc2c(c1)c1c(n2CC(O)CNCc2ccco2)CCCC1` (centres undefined) gave mHTT-CaM PPI inh 54.9* and Pf apPOL inh -0.3.
COCc1cc(C)nc2sc(C(=O)c3ccc([N+](=O)[O-])cc3)c(N)c12 was read as mHTT-CaM PPI inh 12.0 and Pf apPOL inh -1.3.
Screening CCCNC1=C(N(C(C)=O)c2cccc(F)c2)C(=O)c2ccccc2C1=O returned mHTT-CaM PPI inh 27.1 and Pf apPOL inh -15.1.
`CCC1CCCCN1C/C=C/c1ccc(N(C)C)cc1` (centres undefined) gave mHTT-CaM PPI inh 67.5* and Pf apPOL inh -7.1.
Screening CCOC(=O)N1CCN(C(=O)Cn2nc(C)c3cnn(C(C)(C)C)c3c2=O)CC1 returned mHTT-CaM PPI inh -5.3 and Pf apPOL inh -3.8.
COc1ccc(Cl)cc1NC(=O)N1CCCC(C)(C(=O)NCc2ccccc2)C1 (centres undefined) was read as mHTT-CaM PPI inh 2.9 and Pf apPOL inh -8.1.
